Experiment [1] is described as follows: Viability qHTS for spleen associated tyrosine kinase inhibitor (SYKi) naive MV4-11 cells (AID 1963823). Also: nearly all actives have a fitted effect of over 40% in size. A digest of the protocol:
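Viability of MV4-11 AML cells lacking prior SYK inhibitor exposure is scored by CellTiter-Glo luminescence following 72 hr compound incubation at 37 C, 5% CO2, seeded at 500 cells per well.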
(In general: Quantitative high-throughput screening tests each substance at several concentrations.)

Experiment [2] can be described thus: Viability qHTS for spleen associated tyrosine kinase inhibitor (SYKi) drug resistant MV4-11 cells (AID 1963824). Also: nearly all actives have a fitted effect of over 35% in size. An outline of the steps: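 CellTiter-Glo luminescence, read 10 min after reagent addition, reports viability after a 72 hr compound exposure. Cells are an MV4-11 line made resistant to SYK inhibition, seeded at 500 per well onto compound-containing plates.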

Results filed as inconclusive are left out. Values without a mark were called inactive. The source made the active and inactive calls. Calls follow the shape of the dose curve; as a rule, active = well fitted cell-killing curve with a large enough effect; inconclusive = small, poorly fitted or top-dose-only effect, or effect the other way; inactive = no such curve, though single readings can be large or run the other way.
Potency is read from the fitted curve at half-maximal effect.

On to `CO/C1=C\C(C)=C\[C@@H](C)[C@@H](O)[C@@H](C)C/C(C)=C/C=C/[C@H](OC)[C@@H]([C@@H](C)[C@@H](O)[C@H](C)[C@@]2(O)C[C@@H](O)[C@H](C)[C@@H](C(C)C)O2)OC1=O`, for which the values for the Potency in experiment [1] and in experiment [2] were 0.0217 µM (active) and 0.0172 µM (active), respectively.
Take `C[C@]12CCC(=O)C=C1CC[C@@H]1[C@@H]2[C@@H](O)C[C@]2(C)C(=O)CC[C@@H]12`: the Potency result in experiment [1] and in experiment [2] was “inactive” throughout.
In the case of `COC1C=CC23c4cc5c(cc4COC2(O)CN(C)C3C1)OCO5` (stereo unspecified), the Potency result in experiment [1] and in experiment [2] was “inactive” in each case.
Turning to `NC(=O)c1ncn2c1CN=C(c1ccccc1Br)c1cc(F)ccc1-2`, the Potency in experiment [1] was 20.6 µM (active). Moreover, the Potency result in experiment [2] was “inactive”.
Take `C=C1C[C@]2(O)[C@@]3(C)CCC(=O)C(C)(C)C3=C(O)C(=O)[C@@]2(C)[C@@H]2C(=O)O[C@@](C)(C(=O)OC)C(=O)[C@@]12C`: the Potency result in experiment [1] and in experiment [2] was “inactive” each time.
Turning to `C=CC(C)(C)c1[nH]c2c(CC=C(C)C)cc(CC=C(C)C)cc2c1C[C@@H]1NC(=O)[C@H](C)NC1=O`, the Potency entry in experiment [1] and in experiment [2] was “inactive” throughout.
On to `CC1C/C=C/C(O)C(O)CC/C=C/c2cc(O)cc(O)c2C(=O)O1` (stereo unspecified), for which the Potency was 5.7 µM (active) in experiment [1] and 8.05 µM (active) in experiment [2].
Turning to `CC(=O)O[C@H]1C[C@]2(O)[C@@H]3CC[C@@H]4C[C@@H](O)CC[C@]4(C)[C@H]3CC[C@]2(C)[C@H]1c1ccc(=O)oc1`, the Potency in experiment [1] is 0.0259 µM (active); in experiment [2], 0.0231 µM (active).
`C[C@@]1(CO)[C@H](O)CC[C@@]2(C)[C@H]1CC[C@H]1C[C@@H]3C[C@@]12CC[C@]3(O)CO`: the Potency in experiment [1] and in experiment [2] was 1.01 µM (active) each time.
For the molecule `CC1N=C(N)OC1c1ccccc1` (stereo unspecified), the Potency entry in experiment [1] and in experiment [2] was “inactive” throughout.
For the molecule `C[C@@H]1O[C@@H](OC2CCC3(C=O)C(CCC4C3CCC3(C)C(C5=CC(=O)OC5)C(O)CC43O)C2)[C@H](O)[C@H](O)[C@H]1O[C@@H]1O[C@H](CO)[C@@H](O)[C@H](O)[C@H]1O` (stereo partly specified), the Potency is 2.17 µM (active) in experiment [1] and 1.72 µM (active) in experiment [2].
Turning to `CC1=CC(=O)[C@@H](O)[C@@]2(C)C1C[C@H]1OC(=O)[C@H](O)[C@@]3(O)[C@@H](C)[C@@H](O)[C@H](O)C2[C@@]13C` (stereo partly specified), the values for the Potency in experiment [1] and in experiment [2] were 2.02 µM (active) and 1.8 µM (active), respectively.
Regarding `CC[C@@H](C)[C@H]1C(=O)O[C@H](C(C)C)C(=O)N(C)[C@@H]([C@@H](C)CC)C(=O)O[C@H](C(C)C)C(=O)N(C)[C@@H]([C@H](C)CC)C(=O)O[C@H](C(C)C)C(=O)N1C`, the Potency in experiment [1] is 1.22 µM (active); in experiment [2], 1.72 µM (active).
Consider `C=C(CO)[C@@]12O[C@@H]1[C@@]1(C)C(=CC2=O)CC[C@@H](O)[C@@H]1C`, for which the Potency in experiment [1] was 8.2 µM (active); in experiment [2], 5.17 µM (active).
Turning to `CO[C@H]1[C@@H](O)[C@@H](C)O[C@@H](O[C@@H]2C=C3C(OC(C)=O)CC4(O)C(CC[C@]5(C)[C@@H](C6=CC(=O)OC6)CC[C@]45O)[C@@]3(C)CC2)[C@@H]1O` (stereo partly specified), the Potency was 0.0685 µM (active) in experiment [1] and 0.0769 µM (active) in experiment [2].
With `C[C@@H](CN1CCC2(CC1)C(=O)NCN2c1cccc(F)c1)NC(=O)c1ccc(Br)cc1`, the Potency in experiment [1] is 16.4 µM (active); in experiment [2], 13 µM (active).
On to `CC(C)(C)c1cc(C(C)(C)C)c2c(c1)C(O)(C(F)(F)F)C(=O)O2` (stereo unspecified), for which the Potency result in experiment [1] and in experiment [2] was “inactive” throughout.
Consider `CN1CCCC1CCOC(c1cc2nccc(C(=O)O)c2[nH]1)c1ccccc1Cl` (stereo unspecified), for which the Potency result in experiment [1] and in experiment [2] was “inactive” each time.
On to `CCC(OC(C)=O)C(CC(C)NC)(c1ccccc1)c1ccccc1` (stereo unspecified), for which the values for the Potency in experiment [1] and in experiment [2] were 43.7 µM (active) and 31 µM (active), respectively.
Regarding `CC[C@H](C)[C@H](NC(=O)[C@H]1CCCCN1C)C(=O)N(COC(=O)CC(C)C)[C@H](C[C@@H](OC(C)=O)c1nc(C(=O)N[C@@H](Cc2ccc(O)cc2)C[C@H](C)C(=O)O)cs1)C(C)C`, the Potency in experiment [1] and in experiment [2] was 0.0004 µM (active) in each case.
With `CCC(=O)OC1(c2ccccc2)CCN(C)CC1`, the Potency result in experiment [1] and in experiment [2] was “inactive” each time.
Consider `CC(=O)OC12C(O)C(C)C3(O)C4C=C(C)C(=O)C4CC(CO)=CC3C1C2(C)C` (stereo unspecified), for which the Potency result in experiment [1] and in experiment [2] was “inactive” each time.
For the molecule `C/C=C(\C)C(=O)OC1CC2C(CC=C3CC(OC4CC(OC)C(OC5CC(OC)C(OC6OC(C)C(OC7OC(CO)C(O)C(O)C7O)C(OC)C6O)C(C)O5)C(C)O4)CCC32C)C2(O)CCC(C(C)=O)C12C` (stereo unspecified), the viability (% of control) in experiment [1] was 73.7% [at 9.25 µM]. Further, the viability, % of control in experiment [2] is 85.3% [at 9.25 µM].
With `C[C@]12CC[C@H]3[C@@H]([C@H](O)CC4=CC(=O)CC[C@@]43C)[C@@H]1CC[C@@H]2O`, the Potency entry in experiment [1] and in experiment [2] was “inactive” each time.
Take `C[C@@H]1O[C@@H](O[C@H]2CC[C@@]3(C)C(CC[C@@H]4C3CC[C@]3(C)[C@@H](C5=CC(=O)OC5)CC[C@]43O)C2)[C@H](O[C@@H]2O[C@H](CO)[C@@H](O)[C@H](O)[C@H]2O)[C@H](O)[C@H]1O` (stereo partly specified): the Potency in experiment [1] was 0.343 µM (active); in experiment [2], 0.172 µM (active).
For `COC1CC(OC2CCC3(C=O)C(CCC4C3CCC3(C)C(C5=CC(=O)OC5)CCC43O)C2)OC(C)C1OC1OC(CO)C(O)C(O)C1O` (stereo unspecified), in that order: 0.0862 µM (active) and 0.0544 µM (active).
For `CCC(C)(O)C1(C(=O)O)COC(=O)C1` (stereo unspecified), in that order: “inactive” and “inactive”.
As for `O=C1C[C@@H]2OCC=C3CN4CC[C@]56c7ccccc7N1[C@H]5[C@H]2[C@H]3C[C@H]46`, the Potency entry in experiment [1] and in experiment [2] was “inactive” in each case.

(Values after PubChem BioAssay (NCATS).)
